Chlamy TAG – increases triacylglycerol in Chlamydomonas reinhardtii; Chlamydomonas reinhardtii TAG, Nile Red fluorescence, 72 h; calls only at 10 µM (by protocol); actives 0.84% (n = 44,000); AID 1159537; call rule not given here;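 further: hits raise Nile Red signal meaning more stored TAG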
Each line names hits and unclear results; the compound was inactive in the other large screens. This is one part of a sample in which hits are shown more often than they occur.

CCOc1ccccc1C(=O)NC1CCC(NC(=O)c2ccccc2OCC)CC1 (stereo unspecified)	none
CCOc1ccccc1C(=O)NCCNC(=O)c1ccccc1OCC	none
O=C(Nc1ccc([N+](=O)[O-])cc1)c1c(F)c(F)c(F)c(F)c1F	Chlamy TAG active
COc1ccc(C(O)=C2C(=O)C(=O)N(c3nnc(C)s3)C2c2ccc(Cl)c(Cl)c2)cc1 (stereo unspecified)	none
CCOc1ccc(NC(=O)c2c(-c3ccccc3)noc2C)cc1	none
COc1ccc(CN2CCN(c3ncnc4sc5c(c34)CCCC5)CC2)cc1	Chlamy TAG active
Cc1ccccc1C(=O)Nc1cccc(NC(=O)c2ccc(C)c([N+](=O)[O-])c2)c1	none
Cn1c2ccccc2c(=O)c2cc3c(cc21)c(=O)c1ccccc1n3C	none
C(#CC1CC1)CN1CCOCC1	none
O=C(Cc1ccc(Cl)cc1)Nc1ccc(N2CCN(C(=O)c3ccccc3)CC2)cc1	none
C=CCNC(=O)C(C)N(c1ccc(OCC)cc1)S(C)(=O)=O (stereo unspecified)	Chlamy TAG active
O=C(CNC(=O)C1CCCCC1)Nc1nc2ccccc2s1	none
O=C(Nc1ccc(Cl)cc1F)c1c(F)c(F)c(F)c(F)c1F	Chlamy TAG active
Fc1ccccc1N1CCN(CC2CCCCC2)CC1	Chlamy TAG active
CCN1CCN(CC2CCCCC2)CC1	none
CC(=O)Nc1ccc(S(=O)(=O)N2CCN(S(=O)(=O)c3ccccc3[N+](=O)[O-])CC2)cc1	none
COc1ccc(CC(=O)NC2CCCC2)cc1	none
CCOc1cccc(CN2CCC(C(=O)N3CCCC3)CC2)c1O	none
COc1ccccc1CC(=O)NC12CC3CC(CC(C3)C1)C2	none
COc1ccc(CC(=O)Nc2cc(C)c(C)cc2Br)cc1	none
O=C(Nc1ncccn1)c1ccc([N+](=O)[O-])cc1	none
CCCN1CCC(N2CCN(c3ccc([N+](=O)[O-])cc3)CC2)CC1	none
CCCC(=O)Nc1ccc(NC(=O)c2ccc(Br)cc2)cc1	none
COc1ccc(-c2csc(NC(=O)c3ccco3)c2C(=O)O)cc1	none
OC1(C#CCN2CCOCC2)CCCCC1	none
NC(=O)c1c(NC(=O)C23CC4CC(CC(C4)C2)C3)sc2c1CCCC2	none
CC(=NCCc1c[nH]c2ccccc12)C1=C(O)c2ccccc2C1=O	none
O=C(c1ccc(F)cc1)N1CCN(c2ccc([N+](=O)[O-])c(N3CCc4ccccc4C3)c2)CC1	none
Cc1cc(NC(=O)c2cccc([N+](=O)[O-])c2)ccc1I	none
O=C(O)C1CC=CCC1C(=O)N1CCN(c2ccc([N+](=O)[O-])cc2)CC1 (stereo unspecified)	none
COc1ccc(CN2CCN(C/C=C/c3ccccc3)CC2)c(O)c1	none
CCOc1ccccc1C(=O)NC1CC1	Chlamy TAG active
Cc1cccc(-c2cc(NC(=O)c3ccc([N+](=O)[O-])cc3)n[nH]2)c1	Chlamy TAG active
Cc1nn2c(N)cc(-c3ccccc3)nc2c1-c1ccccc1	none
O=[N+]([O-])c1ccccc1S(=O)(=O)N1CCN(Cc2ccc(F)cc2)CC1	none
COc1cc(NC(=O)C(Cl)Cl)c(OC)cc1Cl	Chlamy TAG active
Oc1ccccc1CNCCC12CC3CC(CC(C3)C1)C2	Chlamy TAG active
O=C(Nc1cccc(NC(=O)c2ccccc2Cl)c1)c1ccc([N+](=O)[O-])cc1	none
O=S(=O)(c1ccc(F)cc1)n1cccc1	Chlamy TAG active
CCOc1ccc2nc(N=C(N)NC(=O)c3ccccc3)nc(C)c2c1	none
COc1ccc(CCNC(=O)c2ccc(N3CCOCC3)c([N+](=O)[O-])c2)cc1OC	none
CCOc1ccccc1OCCCN1CCCC(C)C1 (stereo unspecified)	none
CS(=O)(=O)N(CC(=O)Nc1cccc(Cl)c1)c1ccc(I)cc1	none
CCOc1ccc(NC(=O)CN(c2ccc(I)cc2)S(C)(=O)=O)cc1	none
CCN1C(=O)CC(N2CCN(c3ccc(Cl)cc3)CC2)C1=O (stereo unspecified)	none
N#CC1=C(N)Oc2c(c(=O)[nH]c3ccccc23)C1c1ccc(O)cc1 (stereo unspecified)	none
O=C(c1ccccc1)N1CCN(C(=O)c2ccc(Cl)cc2Cl)CC1	none
CC1CCCN(C(=O)COc2ccc(Cl)cc2)C1 (stereo unspecified)	Chlamy TAG active
O=c1c2sc3ncc([N+](=O)[O-])cc3c2ncn1-c1ccccc1	none
COc1ccc(N(CC(=O)Nc2ccc(Cl)cc2C)S(=O)(=O)c2ccccc2)cc1	none
COCCNC(=O)c1ccc2c(c1)OCO2	none
Cc1ccc(NC(=O)Cc2ccc(Br)cc2)cc1	none
C=CCNC(=O)CN(c1ccc(C(C)C)cc1)S(C)(=O)=O	none
COc1ccc(N(CC(=O)NC2CCCCC2)S(=O)(=O)c2ccc(C)c([N+](=O)[O-])c2)cc1	none
O=C(Nc1ccc(Br)cc1F)c1c(F)c(F)c(F)c(F)c1F	none
Cc1ccc(N2C(=O)CC(N3CCN(c4ccc(Cl)cc4)CC3)C2=O)cc1Cl (stereo unspecified)	none
O=C(c1ccc(CN2CCc3ccccc3C2)cc1)N1CCN(c2ccccc2F)CC1	Chlamy TAG active
CSc1ccc(C2C(C#N)=C(N)OC3=C2C(=O)CC(c2ccccc2)C3)cc1 (stereo unspecified)	none
COc1cccc(OCCCOc2ccccc2F)c1	none
COc1ccc(C(=O)Nc2ccc(C(C)C)cc2)cc1OC	none
O=C1CN(c2ccc(Cl)cc2)C(=O)N1Cc1ccccc1	none
CCc1nnc(NC(=O)c2cc(Cl)ccc2OC)s1	none
C=CCSc1nc2c(c(=O)[nH]1)C1(CCCC1)Cc1ccccc1-2	none
COc1cc(C=O)ccc1OCc1ccc(I)cc1	none
CCN(CC)CC#CC(O)c1ccccc1 (stereo unspecified)	none
O=C(COc1ccc(F)cc1)NC(C(=O)O)C12CC3CC(CC(C3)C1)C2 (stereo unspecified)	none
Cc1ccc(C(=O)Nc2ccc(Br)c(C)c2)c(Cl)c1	none
Cc1ccc(C(=O)c2ccc(N3CCCC3)c([N+](=O)[O-])c2)cc1	none
CCc1ccc(C(=O)CSc2nnnn2C)cc1	none
Cc1cc(=O)[nH]c(NCc2ccccc2)n1	none
Clc1ccc(OCCN2CCCCC2)c(Br)c1	none
CCN1CCN(C2CCC(c3ccccc3)CC2)CC1 (stereo unspecified)	Chlamy TAG active
CCCCOc1ccc(CN2CCN(c3ccc([N+](=O)[O-])cc3)CC2)cc1	Chlamy TAG active
N#C/C(=C\c1ccc(O)c(O)c1)c1nc(-c2ccc3c(c2)OCO3)cs1	none
CCN(CC)CC#CC(C)(O)C(C)C (stereo unspecified)	none
Cc1c(Cl)cccc1NC(=O)C(=O)N1CCN(C)CC1	none
Nc1c(C(=O)N2CCCCC2)sc2nc3c(cc12)CCCCC3	none
CN(C)c1ccc(-c2nnc(C(=O)c3ccccc3)o2)cc1	none
NC(=O)c1ccc(NC(=O)c2cccc(Br)c2)cc1	none
O=C(O)c1ccc(CN2CCN(c3ccc([N+](=O)[O-])cc3)CC2)cc1	none
CCN(CC)c1ccc(CN2CCN(C)CC2)cc1	none
C=CCn1c(SCC)nnc1-c1ccc([N+](=O)[O-])cc1	none
O=C(NCc1ccccn1)c1cncc(Br)c1	none
O=C(NCc1cccs1)C(=O)Nc1ccccc1F	none
CC(C)NC(=O)C(=O)Nc1cccc(Cl)c1Cl	none
CC(C)(C)C(=O)Nc1ccc(S(=O)(=O)Nc2cnc3ccccc3n2)cc1	none
Cc1cc(C)c(S(=O)(=O)N2CCN(C)CC2)cc1Br	Chlamy TAG active
CC(C)NCC(=O)NC12CC3CC(CC(C3)C1)C2	Chlamy TAG active
CCN1CCN(C2CCCC(C)C2)CC1 (stereo unspecified)	none
CCSC1=C(C#N)C(c2ccc(Cl)cc2)C(C(C)=O)=C(C)N1 (stereo unspecified)	none
CCc1cc([N+](=O)[O-])c(O)c(C(C)(C)C)c1	none

Compound activity from PubChem.
